We go through 40 compounds from PubChem BioAssay (Tox21).

Results filed as inconclusive are left out. Where a call stands in place of a potency, no number is given. The source made the active and inactive calls. Calls come from the whole dose curve; as a rule, active = well fitted inhibition curve with a large enough effect in the repeat runs; inconclusive = weak or mixed curves; inactive = flat fitted curve, though single readings scatter.
Potency is the fitted concentration of half-maximal effect.

In this assay the target is Voltage-gated inwardly rectifying potassium channel KCNH2 (Homo sapiens) (UniProt Q12809). The assay can be described thus: Human Ether-a-go-go-Related Gene (hERG) channel small molecule antagonists: fluorescence cell-based qHTS assay (AID 1671200). Note: nearly all actives have a fitted effect of over 50% in size. The settings on record: hERG-U2OS cells, FluxOR thallium flux fluorescence; series mostly up to 76.8 µM. From the text: National Center for Advancing Translational Sciences [NCATS]
Sequence of Voltage-gated inwardly rectifying potassium channel KCNH2 (Homo sapiens) (Q12809 whole entry, looked up): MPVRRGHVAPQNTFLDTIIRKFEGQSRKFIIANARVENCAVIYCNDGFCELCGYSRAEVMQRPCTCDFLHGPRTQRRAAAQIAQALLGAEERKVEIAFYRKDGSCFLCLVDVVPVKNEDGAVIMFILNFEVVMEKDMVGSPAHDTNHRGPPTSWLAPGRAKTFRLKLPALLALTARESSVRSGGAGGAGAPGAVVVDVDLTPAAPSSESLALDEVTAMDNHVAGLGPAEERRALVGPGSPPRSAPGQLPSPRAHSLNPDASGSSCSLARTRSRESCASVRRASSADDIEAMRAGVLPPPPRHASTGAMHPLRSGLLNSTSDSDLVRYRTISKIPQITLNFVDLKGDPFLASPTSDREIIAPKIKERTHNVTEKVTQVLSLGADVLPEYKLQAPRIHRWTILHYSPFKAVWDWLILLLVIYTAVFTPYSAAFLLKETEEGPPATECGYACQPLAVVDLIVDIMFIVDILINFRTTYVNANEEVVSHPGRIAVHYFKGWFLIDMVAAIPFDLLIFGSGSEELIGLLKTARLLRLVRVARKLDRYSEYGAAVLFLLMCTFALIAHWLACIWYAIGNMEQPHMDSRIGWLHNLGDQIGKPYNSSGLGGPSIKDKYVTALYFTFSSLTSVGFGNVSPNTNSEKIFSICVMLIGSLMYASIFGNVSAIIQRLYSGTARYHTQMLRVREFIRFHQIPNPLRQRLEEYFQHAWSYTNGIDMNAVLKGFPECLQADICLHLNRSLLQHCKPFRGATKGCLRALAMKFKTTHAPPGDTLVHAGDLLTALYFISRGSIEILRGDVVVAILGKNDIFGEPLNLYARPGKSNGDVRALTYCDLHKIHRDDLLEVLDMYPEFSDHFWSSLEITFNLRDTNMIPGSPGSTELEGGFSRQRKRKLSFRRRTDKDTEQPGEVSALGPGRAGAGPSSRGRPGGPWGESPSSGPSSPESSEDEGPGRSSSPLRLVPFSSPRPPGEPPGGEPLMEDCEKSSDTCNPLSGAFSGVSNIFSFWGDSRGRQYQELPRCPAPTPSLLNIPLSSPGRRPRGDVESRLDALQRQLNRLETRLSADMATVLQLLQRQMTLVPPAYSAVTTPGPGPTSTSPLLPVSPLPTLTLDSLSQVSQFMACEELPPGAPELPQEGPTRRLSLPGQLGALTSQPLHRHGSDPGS
U.S. Environmental Protection Agency [EPA]
National Institutes of Environmental Health Sciences [NIEHS]
National Toxicology Program [NTP]
U.S. Food and Drug Administration [FDA]
Mutations in the hERG channel cause Long QT (LQT) syndrome. LQT syndrome is a cardiac disorder which can cause ventricle arrhythmia and sudden death. Additionally, compounds which block the hERG channel can cause acquired LQT syndrome. Several FDA approved drugs have been removed from the market due to their hERG blocking activity. A cell-based hERG channel inhibition assay can be used to screen chemical compounds that inhibit hERG channel. This assay measures hERG channel activity using thallium ions as surrogate ions to measure potassium into the cells.
Tox21 Assay Protocol Summary:
hERG-U2OS cells were resuspended in culture medium and dispensed into 1536-well, black wall/clear-bottom plates at 1000cells/well/3uL using a Multidrop Combi dispenser (Thermo Fisher, Waltham, MA). After plates were incubated at 37 C overnight, 3 uL of Loading Buffer provided by FluxOR II Potassium Ion Channel Assay kit (Thermo, Carlsbad, CA) was added to each well. The assay plates were then incubated at room temperature in the dark for 1h. […] After the assay plates were incubated at room temperature for 10 min, 1 uL of Stimulus Buffer provided by FluxOR II Potassium Ion Channel Assay kit was added into each well and fluorescence intensity (480nm excitation/540nm emission) was continuously measured for 2 min at 1 second intervals using a Functional Drug Screening System (FDSS) 7000EX kinetic plate reader (Hamamatsu, Japan).
As for `O=C(Nc1ccc([N+](=O)[O-])cc1)Nc1ccc([N+](=O)[O-])cc1` (tested in a mixture with another compound), the Potency entry was “inactive”.

For the compound `O=c1cc[nH]cc1`, the Potency result is “inactive”.

Turning to `C[C@H]1O[C@@H](O[C@H]2CC[C@@]3(C)[C@H](CC[C@@H]4[C@@H]3C[C@@H](O)[C@]3(C)[C@@H](C5=CC(=O)OC5)CC[C@]43O)C2)C[C@H](O)[C@@H]1O[C@H]1C[C@H](O)[C@H](O[C@H]2C[C@H](O)[C@H](O[C@@H]3O[C@H](CO)[C@@H](O)[C@H](O)[C@H]3O)[C@@H](C)O2)[C@@H](C)O1`, the Potency result was “inactive”.

`C=COCCCC`: the Potency result is “inactive”.

As for `Cc1ccc2nc(-c3ccc(N)cc3)sc2c1S(=O)(=O)O`, the Potency result was “inactive”.

For the compound `CC(C)C(=O)C(C)C`, the Potency entry is “inactive”.

For `COc1cccc(-c2ccc(/C=C\CN3CCCCCC3)cc2Cl)c1`, the Potency was 1220 nM (active).

Take `CC(=O)CC(N)=O`: the Potency result is “inactive”.

Consider `CC(C)=NNC(N)=S`, for which the Potency entry is “inactive”.

`CC(CC(C)(C)C)CC(C)(C)CC(C)(C)C` (stereo not given): the Potency result was “inactive”.

Regarding `CCN(CC)c1ccc(C=O)c(O)c1`, the Potency result is “inactive”.

For the compound `CN(C/C=C/c1ccccc1)Cc1cccc2ccccc12`, the Potency is 2390 nM (active).

Regarding `Cc1c(Cl)c(=O)oc2cc(O)ccc12`, the Potency result was “inactive”.

As to `c1ccc2cc3c4ccccc4c4ccccc4c3cc2c1`, the Potency entry was “inactive”.

On to `CC(C)(C)c1ccc(OC2CCCCC2O)cc1` (stereo not given), for which the Potency entry was “inactive”.

As for `C1=CCCC1`, the Potency result is “inactive”.

With `CN1CCN(c2ccccc2/C=C2\SCCN(c3ccc(Cl)c(Cl)c3)C2=O)CC1`, the Potency is 2190 nM (active).

With `Nc1c(Br)cc([N+](=O)[O-])cc1Br`, the Potency entry is “inactive”.

In the case of `Nc1ccc(F)c([N+](=O)[O-])c1`, the Potency result was “inactive”.

Consider `CCNc1nc(NC(C)(C)C)nc(OC)n1`, for which the Potency entry was “inactive”.

`O=C(Nc1ccccc1)c1cc(Cl)ccc1O`: the Potency result is “inactive”.

As to `CCOc1ccc([N+](=O)[O-])cc1`, the Potency entry is “inactive”.

In the case of `CC(C)c1ccc2sc3ccccc3c(=O)c2c1`, the Potency entry is “inactive”.

Turning to `COC(=O)c1ccc([N+](=O)[O-])cc1`, the Potency result is “inactive”.

`Cc1ccc(C=O)cc1`: the Potency result is “inactive”.

As to `Nc1ccc(Oc2cccc(Oc3ccc(N)cc3)c2)cc1`, the Potency result was “inactive”.

In the case of `CC(C)=CCC[C@H](C)CC=O`, the Potency result was “inactive”.

As to `Cc1cccc(C)c1C`, the Potency entry is “inactive”.

Take `C=CC(=O)O[C@H]1C[C@@H]2CC[C@@]1(C)C2(C)C`: the Potency entry was “inactive”.

Regarding `ClC(c1ccccc1)(c1ccccc1)c1ccccc1`, the Potency result was “inactive”.

Consider `CCOC(=O)[C@H](O)[C@@H](O)C(=O)OCC`, for which the Potency entry is “inactive”.

Turning to `O=C(CCCCCCCCc1cccnc1)N1CCC(C=C(c2ccccc2)c2ccccc2)CC1`, the Potency was 6920 nM (active).

Regarding `CC1(C)[C@H]2CC[C@]1(C)C(=O)C2`, the Potency result is “inactive”.

Regarding `Cn1ccnc1`, the Potency entry is “inactive”.

`CCCCCc1ccc(O)cc1`: the Potency entry is “inactive”.

Consider `CCn1c2ccccc2c2ccccc21`, for which the Potency result was “inactive”.

`CCN(CC)c1ccc(N=Nc2ccccc2)cc1`: the Potency entry is “inactive”.

`Cc1ccc(C2OC[C@@H]3OC(c4ccc(C)cc4)O[C@H]([C@H](O)CO)[C@@H]3O2)cc1` (stereo not given in full): the Potency entry is “inactive”.

`CCC(=O)OC/C=C(\C)CCC=C(C)C`: the Potency entry is “inactive”.

With `Nc1ccc(Cl)c([N+](=O)[O-])c1`, the Potency result was “inactive”.
